PubChem BioAssay (NCATS)
Records with an inconclusive call do not appear. Where a call stands in place of a potency, no number is given. Unmarked numbers belong to inactive results. Activity calls are given as the source filed them. Unless noted, calls follow the shape of the dose curve; as a rule, active = well fitted curve in the direction sought with a large enough effect; inconclusive = small, poorly fitted or top-dose-only effect, or another doubt; inactive = no such curve, though single readings can be large; an effect the other way counts as inactive or inconclusive.

What was measured:
[1] = biological target: Aldehyde dehydrogenase, mitochondrial (Homo sapiens) (UniProt P05091); test: qHTS for Inhibitors of the Aldehyde Dehydrogenase Family (ALDH2) Validation screens (AID 2061302; active = well fitted inhibition curve with a large enough effect; title and protocol of this record describe different tests); conditions: ALDH inhibition qHTS; series mostly up to 42.6 µM
[2] = biological target: Retinaldehyde dehydrogenase 3 (Homo sapiens) (UniProt P47895); test: qHTS for Inhibitors of the Aldehyde Dehydrogenase Family (ALDH1A3) Validation screen (AID 2061312); conditions: ALDH1A3 enzyme inhibition qHTS validation, fluorescence; series mostly up to 42.4 µM; also: nearly all actives have a fitted effect of over 45% in size
[3] = BET inhibitor-based combinations targeting novel dependencies in MECOM-rearranged (r) AML: HNT-34 cell line (AID 2202234); conditions: HNT-34 AML viability, CellTiter-Glo luminescence, 48 h; series mostly up to 46 µM; also: nearly all actives have a fitted effect of over 35% in size; also: potency is read from the fitted curve at half-maximal effect
Outline: (§1)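 Luminescent ATP readout (CellTiter-Glo, 15 min at room temperature) after 48 hr drug exposure gave viability. Dose-response curves, normalized to DMSO and empty-well controls, were summarized as area under the curve and its mean-centred Z-score.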

[4] = BET inhibitor-based combinations targeting novel dependencies in MECOM-rearranged (r) AML: UCSD-AML1 cell line (AID 2202235); conditions: UCSD-AML1 AML cells viability, CellTiter-Glo, 48 h; series mostly up to 46 µM; also: nearly all actives have a fitted effect of over 40% in size; also: potency is read from the fitted curve at half-maximal effect
Outline: as §1

[5] = BET inhibitor-based combinations targeting novel dependencies in MECOM-rearranged (r) AML: AML-191 cell line (AID 2202236; also: nearly all actives have a fitted effect of over 35% in size); conditions: AML-191 viability, CellTiter-Glo luminescence, 48 h; series mostly up to 46 µM
Outline: (§2)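 Luminescent ATP readout (CellTiter-Glo) after 48 hr drug exposure gives viability. Curves span 11 concentrations and are normalized to DMSO and empty wells. Activity is reported as area under the curve and its Z-transform within each cell line.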

[6] = qHTS for Inhibitors of the Aldehyde Dehydrogenase Family (ALDH1A2, ALDH1A3, ALDH2, ALDH3A1) (AID 2061307); conditions: ALDH inhibition qHTS; series mostly up to 50.3 µM; also: nearly all actives have a fitted effect of over 50% in size
[7] = biological target: Retinaldehyde dehydrogenase 3 (Homo sapiens) (UniProt P47895); test: qHTS for Inhibitors of the Aldehyde Dehydrogenase Family (ALDH1A3) Confirmatory screens (AID 2061311); conditions: ALDH inhibition qHTS; series mostly up to 46 µM; also: nearly all actives have a fitted effect of over 60% in size; also: potency is read from the fitted curve at half-maximal effect
[8] = biological target: Retinal dehydrogenase 2 (Homo sapiens) (UniProt O94788); test: qHTS for Inhibitors of the Aldehyde Dehydrogenase Family (ALDH1A2) Confirmation screens (AID 2061314); conditions: ALDH1A2 enzyme inhibition qHTS confirmation; series mostly up to 45.9 µM; also: nearly all actives have a fitted effect of over 65% in size; also: potency is read from the fitted curve at half-maximal effect
[9] = biological target: Aldehyde dehydrogenase 1A1 (Homo sapiens) (UniProt P00352); test: qHTS for Inhibitors of the Aldehyde Dehydrogenase Family (ALDH1A1) Confirmatory screens (AID 2061316); conditions: ALDH inhibition qHTS; series mostly up to 47.3 µM; also: nearly all actives have a fitted effect of over 65% in size; also: potency is read from the fitted curve at half-maximal effect
[10] = BET inhibitor-based combinations targeting novel dependencies in MECOM-rearranged (r) AML: OCI-AML3 cell line (AID 2202232); conditions: CellTiter-Glo luminescence, 48 h; Potency: OCI-AML3 viability; series mostly up to 46 µM; also: potency is read from the fitted curve at half-maximal effect; nearly all actives have a fitted effect of over 35% in size
Outline: as §2

[11] = BET inhibitor-based combinations targeting novel dependencies in MECOM-rearranged (r) AML: MV-4-11 cell line (AID 2202233); conditions: MV-4-11 AML viability, CellTiter-Glo luminescence, 48 h; series mostly up to 46 µM; also: potency is read from the fitted curve at half-maximal effect; nearly all actives have a fitted effect of over 45% in size
Outline: as §1

[12] = BET inhibitor-based combinations targeting novel dependencies in MECOM-rearranged (r) AML: AML-194 cell line (AID 2202237; also: potency is read from the fitted curve at half-maximal effect; nearly all actives have a fitted effect of over 40% in size); conditions: AML-194 (MECOM-r AML) viability, CellTiter-Glo, 48 h; series mostly up to 46 µM
Outline: as §2

[13] = biological target: Aldehyde dehydrogenase, mitochondrial (Homo sapiens) (UniProt P05091); test: qHTS for Inhibitors of the Aldehyde Dehydrogenase Family (ALDH2) Confirmatory screens (AID 2061303; active = well fitted inhibition curve with a large enough effect; title and protocol of this record describe different tests; also: nearly all actives have a fitted effect of over 45% in size; also: potency is read from the fitted curve at half-maximal effect); conditions: ALDH inhibition qHTS; series mostly up to 45.4 µM
[14] = biological target: Aldehyde dehydrogenase, mitochondrial (Homo sapiens) (UniProt P05091); test: qHTS for Inhibitors of the Aldehyde Dehydrogenase Family (ALDH2) Primary screen (AID 2061308); conditions: ALDH2 enzyme inhibition qHTS, 1536-well; series mostly up to 56 µM; also: nearly all actives have a fitted effect of over 55% in size; also: potency is read from the fitted curve at half-maximal effect
[15] = biological target: Retinaldehyde dehydrogenase 3 (Homo sapiens) (UniProt P47895); test: qHTS for Inhibitors of the Aldehyde Dehydrogenase Family (ALDH1A3) Primary screen (AID 2061315); conditions: ALDH inhibition qHTS; series mostly up to 56 µM

**Q.** What does the source list for `C=CCN1CCC23c4c5ccc(O)c4O[C@H]2C(=O)CC[C@@]3(O)C1C5` (stereo not given in full)?
**A.** Potency [1]: inactive; Potency [2]: inactive

**Q.** With `CC(C)Oc1cccnc1N(C)C1CCN(Cc2ccccc2)CC1` as the compound, how does the Potency [1] read?
**A.** inactive

**Q.** What about the Potency [2] of the same compound?
**A.** inactive

**Q.** Which Potency [1] does the source give for `CC[C@@H](C(N)=O)N1CCCC1=O` here?
**A.** inactive

**Q.** What about the Potency [2] of the same compound?
**A.** inactive

**Q.** What about the Potency [3] of the same compound?
**A.** inactive

**Q.** What about the Potency [4] of the same compound?
**A.** inactive

**Q.** And the Potency [5]?
**A.** inactive

**Q.** Which Potency [1] does the source give for `Cc1ncsc1CCCl` here?
**A.** inactive

**Q.** Which Potency [1] does the source give for `N#CCCN` here?
**A.** inactive

**Q.** Which results are given for `CCCn1c(C)c(C(=O)c2ccc3ccccc3c2)c2ccccc21`?
**A.** Potency [6]: inactive; Potency [7]: inactive; Potency [8]: inactive; Potency [9]: inactive

**Q.** For `C=C(C)[C@H]1Cc2c(ccc3c2O[C@@H]2COc4cc(OC)c(OC)cc4[C@@H]2C3=O)O1`, which Potency [1] is on record?
**A.** inactive

**Q.** And the Potency [10]?
**A.** 332 nM (active)

**Q.** What about the Potency [11] of the same compound?
**A.** 417 nM (active)

**Q.** And the Potency [3]?
**A.** 833 nM (active)

**Q.** And the Potency [4]?
**A.** 934 nM (active)

**Q.** What about the Potency [12] of the same compound?
**A.** 934 nM (active)

**Q.** Which Potency [13] does the source give for `COc1cc(O)c2c(c1)CCC[C@@H](O)[C@H](O)C(=O)/C=C\C[C@H](C)OC2=O` here?
**A.** inactive

**Q.** What about the Potency [14] of the same compound?
**A.** inactive

**Q.** And the Potency [7]?
**A.** inactive

**Q.** What about the Potency [8] of the same compound?
**A.** inactive

**Q.** And the Potency [15]?
**A.** inactive

**Q.** With `CCOc1ccc(CCNC(=O)c2cc3cccnc3n2Cc2cccc(C)n2)cc1OCC` as the compound, how does the Potency [13] read?
**A.** inactive

**Q.** And the Potency [14]?
**A.** inactive

**Q.** And the activity change, negative = inhibition [7]?
**A.** -11.9% [at 0.022 µM]

**Q.** And the Potency [15]?
**A.** inactive

**Q.** For `CC1=C(C)C(=O)C(CC[C@](C)(O)CCC[C@H](C)CCC[C@H](C)CCCC(C)C)=C(C)C1=O`, which Potency [6] is on record?
**A.** inactive

**Q.** What about the Potency [14] of the same compound?
**A.** inactive

**Q.** And the Potency [7]?
**A.** 10.1 µM (active)

**Q.** What about the Potency [8] of the same compound?
**A.** 4.49 µM (active)

**Q.** What about the Potency [9] of the same compound?
**A.** inactive

**Q.** Which Potency [13] does the source give for `N#Cc1c(-c2cccc(-c3no[n+]([O-])c3C#N)c2)no[n+]1[O-]` here?
**A.** 1.27 µM (active)

**Q.** And the Potency [14]?
**A.** 282 nM (active)

**Q.** And the Potency [8]?
**A.** 1.27 µM (active)

**Q.** What about the Potency [15] of the same compound?
**A.** inactive

**Q.** And the Potency [9]?
**A.** 12.7 µM (active)

**Q.** With `Cc1cc(C)c(OP(=O)(OCc2c(-c3ccccc3)no[n+]2[O-])Oc2c(C)cc(C)cc2C)c(C)c1` as the compound, how does the Potency [6] read?
**A.** 12.6 µM (active)

**Q.** What about the Potency [15] of the same compound?
**A.** inactive

**Q.** What about the Potency [9] of the same compound?
**A.** 2.01 µM (active)

**Q.** For `CC(=O)c1cccc(N=[N+]=[N-])c1`, which Potency [6] is on record?
**A.** inactive

**Q.** Which Potency [13] does the source give for `Cc1cccc(C)c1OP(=O)(OCc1c(-c2ccccc2)no[n+]1[O-])Oc1c(C)cccc1C` here?
**A.** 1.12 µM (active)

**Q.** What about the Potency [6] of the same compound?
**A.** 5.04 µM (active)

**Q.** What about the Potency [7] of the same compound?
**A.** 12.7 µM (active)

**Q.** And the Potency [8]?
**A.** 12.7 µM (active)

**Q.** And the Potency [15]?
**A.** inactive

**Q.** Which Potency [13] does the source give for `Cc1ccc(S(=O)(=O)N[C@@H](CCCCN)C(=O)CCl)cc1` here?
**A.** inactive

**Q.** What about the Potency [6] of the same compound?
**A.** inactive

**Q.** What about the Potency [7] of the same compound?
**A.** inactive

**Q.** And the Potency [8]?
**A.** 12.7 µM (active)

**Q.** Which Potency [6] does the source give for `CC(=O)N(C)CC#CCN1CCC(O)CC1` here?
**A.** inactive

**Q.** Which Potency [13] does the source give for `CN(Cc1ccccc1)C[C@H]1CN2CC[C@H]1C[C@@H]2CNC(=O)c1ccc(C(F)(F)F)cc1` here?
**A.** inactive

**Q.** For `CCc1nn2c(=O)cc(C3=CCNCC3)nc2s1`, which Potency [6] is on record?
**A.** inactive

**Q.** Which Potency [13] does the source give for `C[C@@H]1Cc2c(Cl)cc(C(=O)N[C@@H](Cc3ccccc3)C(=O)O)c(O)c2C(=O)O1` here?
**A.** inactive

**Q.** And the Potency [6]?
**A.** inactive

**Q.** And the Potency [14]?
**A.** inactive

**Q.** What about the Potency [8] of the same compound?
**A.** inactive

**Q.** And the Potency [15]?
**A.** inactive

**Q.** With `CCCN(CCC)[C@@H]1CCc2ccc3[nH]c(C#N)cc3c2C1` as the compound, how does the Potency [13] read?
**A.** inactive

**Q.** What about the Potency [6] of the same compound?
**A.** inactive

**Q.** What about the Potency [14] of the same compound?
**A.** inactive

**Q.** And the Potency [7]?
**A.** inactive

**Q.** What about the Potency [8] of the same compound?
**A.** inactive

**Q.** What about the Potency [15] of the same compound?
**A.** inactive

**Q.** What does the source list for `CC(=O)OCC1=C(C(=O)O)N2C(=O)C(NC(=O)CCCC(N)C(=O)O)C2SC1` (stereo not given)?
**A.** Potency [13]: inactive; Potency [7]: inactive

**Q.** Which Potency [6] does the source give for `COc1ccc(-c2nc(CS(=O)CC(=O)N3CCC4(CC3)OCCO4)c(C)o2)cc1` (stereo not given) here?
**A.** inactive

**Q.** Which Potency [6] does the source give for `CO[C@@H]1C[C@H](O[C@H]2CC[C@]3(C)C4CC[C@]5(C)[C@@H](C6=CC(=O)OC6)[C@@H](OC(C)=O)C[C@]5(O)C4CC[C@@H]3C2)OC(C)[C@H]1O` (stereo not given in full) here?
**A.** inactive

**Q.** Which Potency [13] does the source give for `N#Cc1c(-c2cc(F)cc(-c3no[n+]([O-])c3C#N)c2)no[n+]1[O-]` here?
**A.** 0.357 µM (active)

**Q.** What about the Potency [8] of the same compound?
**A.** 1.59 µM (active)

**Q.** What about the Potency [9] of the same compound?
**A.** 11.3 µM (active)

**Q.** Which Potency [13] does the source give for `N#C/C(=C\c1ccc(O)c(O)c1)C(N)=S` here?
**A.** 8.96 µM (active)

**Q.** What about the Potency [6] of the same compound?
**A.** 3.18 µM (active)

**Q.** And the Potency [7]?
**A.** 1.01 µM (active)

**Q.** And the Potency [8]?
**A.** 5.65 µM (active)

**Q.** And the Potency [9]?
**A.** 1.42 µM (active)

**Q.** Which Potency [6] does the source give for `N#Cc1nc(-c2cccc3ccccc23)oc1NCc1ccccc1` here?
**A.** 2.52 µM (active)

**Q.** And the Potency [15]?
**A.** inactive

**Q.** What about the Potency [9] of the same compound?
**A.** 7.12 µM (active)

**Q.** Which Potency [14] does the source give for `C[C@@H]1C[C@@H](O)[C@]2(O)O[C@@H]3C[C@@]4(C=O)C(CC[C@@H]5C4CC[C@]4(C)[C@@H](C6=CC(=O)OC6)CC[C@]54O)C[C@H]3O[C@@H]2O1` (stereo not given in full) here?
**A.** inactive

**Q.** For `O=C(CNC12CC3CC(CC(C3)C1)C2)c1ccc(Cl)cc1`, which Potency [6] is on record?
**A.** inactive

**Q.** Which Potency [6] does the source give for `O=[N+]([O-])/C=C/c1ccc2c(c1)OCO2` here?
**A.** 5.01 µM (active)

**Q.** And the Potency [7]?
**A.** 15.8 µM (active)

**Q.** What about the Potency [2] of the same compound?
**A.** inactive

**Q.** What about the Potency [8] of the same compound?
**A.** 35.5 µM (active)

**Q.** And the Potency [9]?
**A.** 3.57 µM (active)

**Q.** For `CN1CCN(c2cnc3c(O)ccc(C(=O)O)c3c2)CC1`, which Potency [13] is on record?
**A.** inactive

**Q.** And the Potency [6]?
**A.** inactive

**Q.** What about the Potency [14] of the same compound?
**A.** inactive

**Q.** What about the Potency [7] of the same compound?
**A.** 12.7 µM (active)

**Q.** What about the Potency [15] of the same compound?
**A.** inactive

**Q.** For `Oc1ccc(C2=CCNCC2)cc1O`, which Potency [6] is on record?
**A.** inactive
